Our source for the growth values is PubChem BioAssay (NCI).

The panel holds about 83,000 compounds, 20% with a hit somewhere; the sample as a whole holds those more often.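 Interpretation: 100, growth as untreated; towards 0, rising growth inhibition; 0, no net growth; 0 to -100, cell death. Compounds scoring below 10 were considered active.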 A number with no mark means an inactive call. The source made the active and inactive calls.

Assay in all cases: NCI-60 one-dose screen, 48 h (100 = growth as untreated, 0 = no growth, -100 = all killed)
What all share (details): 10 µM unless noted

Assay [1] deals with HCT-15 colon.
Assay [2] deals with HT29 colon.
Assay [3] relates to SNB-75 CNS.
In assay [4] the test system is SNB-19 CNS.
Assay [5] has as its system U251 CNS.
Assay [6] has as its system PC-3 prostate.
Assay [7] has as its system SK-MEL-5 melanoma.
The test system of assay [8] is UACC-62 melanoma.
For assay [9], the system named is LOX IMVI melanoma.
The subject of assay [10] is SK-MEL-28 melanoma.

Turning to `c1ccc(CCn2nnc3c(Nc4ccc(N5CCOCC5)cc4)ncnc32)cc1`, the growth in [1] was 70.7%; in assay [2], 81.3%; in [3], 84.8%; in [4] it was 95.7%; in assay [5], 93.3%; in assay [6], 65.1%. Moreover, the growth in assay [7] was 81.8%; in [8], 85.8%; in [9] it was 97.4%; in [10] it was 104%.
Regarding `Cc1sc2nc(CSc3nnc(-c4ccco4)o3)[nH]c(=O)c2c1C`, the growth in assay [1] is 90.7%; in [2], 118%; in assay [3], 108%; in assay [4], 106%; in [5] it was 88%; in assay [6] it was 102%. Besides, the growth is 97.5% in [7], 108% in assay [8], 99.2% in assay [9] and 110% in assay [10].
On to `COc1ccc(OC)c(C(=O)c2oc3ccc(Br)cc3c2N)c1`, for which the growth in [1] is 24.2%; in assay [2], 7.35% (active); in assay [3] it was -29.4% (active); in assay [4] it was 38.3%; in assay [5], 9.85% (active); in assay [6], -1.02% (active). For the same molecule, the growth in assay [7] was 31.7%; in assay [8], 10.9%; in assay [9], 32.9%; in [10], 37.9%.
`COc1cccc(-c2nc3sccn3c2-c2ccnc(NCCCNS(=O)(=O)c3ccc(F)cc3)n2)c1`: the growth in [1] is 18.1%; in [2] it was 26.7%; in assay [3], 66.8%; in assay [4] it was 78.4%; in [5], 49.6%; in [6], 47.7%. For the same molecule, the growth in assay [7] was 7.26% (active); in assay [8] it was 6.83% (active); in assay [9] it was 14.4%; in assay [10], 38.1%.
Take `CCCCCCCN(CCCCCCC)C(=N)c1ccc(OC)c2ccccc12`: the growth in assay [1] is -81.4% (active); in [2], -78.8% (active); in [3], -98.2% (active); in assay [4] it was -80.7% (active); in assay [5], -90.5% (active); in [6], -92.3% (active). In addition, the growth in assay [7] is -93.2% (active); in assay [8], -76.5% (active); in assay [9] it was -98.7% (active); in assay [10] it was -82.9% (active).
Take `COC(=O)[C@H]1[C@H](OC)[C@@H](OC(=O)/C=C/c2ccncc2)CC2CN3CCc4c([nH]c5cc(OC)ccc45)[C@@H]3C[C@@H]21` (stereo not given in full): the growth in assay [1] is 75.5%; in assay [2] it was 68.9%; in [3], 48.6%; in assay [4] it was 84.1%; in [5], 67.1%; in [6] it was 56%. Moreover, the growth was 89.6% in [7], 43.8% in assay [8], 50.4% in [9] and 94.5% in assay [10].
Turning to `CC/C=C\C[C@H]1C/C=C2/C(=O)C(Cl)=C[C@@H]2C/C=C\CCCC(=O)O1`, the growth is -90.8% (active) in assay [1]; -55.6% (active) in assay [2]; -19.9% (active) in [3]; -40.2% (active) in [4]; -79.2% (active) in assay [5]; -69.9% (active) in assay [6]. Moreover, the growth was -62.6% (active) in [7], -53.1% (active) in [8], -91.4% (active) in [9] and -43% (active) in assay [10].
For `Cc1cccc2cc(/C=C/C(=O)/C=C/c3ccc(Cl)cc3)c(=O)[nH]c12`, the growth is 43.6% in assay [1]; 7.76% (active) in [2]; 79.7% in assay [3]; 49.5% in [4]; 10.6% in assay [5]; 33.8% in [6]. Further, the growth in assay [7] is 91.2%; in assay [8], 30.4%; in assay [9] it was 4.24% (active); in [10] it was 75.4%.
Turning to `COc1cc(/C=C\c2cc(OC)c(OC)c(OC)c2)cc(N/C=C\C(=O)c2c[nH]c3ccccc23)c1OC`, the growth in assay [1] was -39% (active); in assay [2], -77.7% (active); in [3], 34%; in [4], 54.1%; in assay [5], 58.7%; in assay [6] it was 37.3%. Further, the growth was 54.2% in assay [7], 3.34% (active) in assay [8], -73.3% (active) in [9] and -90% (active) in [10].
In the case of `COc1ccc(/C=C/c2nc(N3CCOCC3)c3nc(Cl)c(Cl)cc3n2)cc1OC`, the growth was 97.5% in assay [1]; 97.4% in assay [2]; 88.3% in assay [3]; 102% in assay [4]; 103% in [5]; 102% in assay [6]. Further, the growth in [7] was 103%; in assay [8], 101%; in assay [9], 97.2%; in [10] it was 109%.
For `O=C(CNC(=O)c1cccc2ccccc12)Nc1ccccc1Oc1ccccc1`, the growth is 8.09% (active) in assay [1]; 1.97% (active) in assay [2]; 38.9% in [3]; 33.8% in assay [4]; 11.5% in assay [5]; 2.31% (active) in assay [6]. Further, the growth in assay [7] is -33.1% (active); in [8] it was 21.3%; in [9], 15.5%; in [10], 57.8%.
For `CCCCCCc1nc2c(c(C)nn2-c2ccccc2)c2c1CCCCC2`, the growth in assay [1] was 108%; in assay [2], 100%; in assay [3], 105%; in assay [4] it was 99.9%; in [5] it was 102%; in assay [6], 94.1%. Moreover, the growth in assay [7] was 94.3%; in assay [8], 101%; in [9] it was 98.2%; in [10] it was 107%.
As for `CCOC(=O)C1=C(C)NC(=O)NC1c1ccc(OCC(=O)N/N=C/c2ccc(Cl)cc2)cc1` (stereo not given), the growth is 97.5% in assay [1]; 94.3% in assay [2]; 79.1% in assay [3]; 89.5% in assay [4]; 91.9% in assay [5]; 89% in assay [6]. Also, the growth in [7] is 97.1%; in [8], 87.3%; in assay [9] it was 98.2%; in assay [10], 105%.
On to `C=C1C(=O)O[C@H]2[C@H]1CC/C(COC(=O)NCc1cc(OC)c(OC)c(OC)c1)=C\CC[C@@]1(C)O[C@@H]21`, for which the growth in assay [1] is 42.3%; in assay [2], 21.4%; in [3] it was 83.8%; in [4], 72.8%; in assay [5] it was 81.3%; in [6] it was 66.1%. Moreover, the growth in assay [7] was 95.2%; in [8] it was 38.8%; in assay [9], 54.3%; in assay [10], 63.2%.
As for `O=C(NCCc1c[nH]c2ccccc12)C1Cc2ccccc2CN1C(=O)c1ccco1` (stereo not given), the growth in assay [1] is 111%; in assay [2], 114%; in assay [3] it was 106%; in assay [4] it was 112%; in assay [5], 98.5%; in assay [6], 96.9%. Besides, the growth in assay [7] was 95.6%; in assay [8] it was 93.4%; in assay [9], 94.9%; in assay [10], 116%.
Regarding `CC(C)C[C@H](NC(=O)[C@@H](Cc1ccccc1)n1ccc(Nc2ccccc2)cc1=O)B(O)O`, the growth is 28.9% in [1]; -14.1% (active) in [2]; -18.6% (active) in assay [3]; 18.1% in assay [4]; 5.67% (active) in [5]; 21.1% in assay [6]. The growth is -68.2% (active) in [7], -77.1% (active) in [8], -66.7% (active) in assay [9] and 21.7% in [10].
On to `COc1ncc(-c2ccc3ncnc(Nc4cccc(Cl)c4)c3c2)cc1NS(=O)(=O)C1CC1`, for which the growth in assay [1] was 27.6%; in assay [2] it was 29.7%; in assay [3], -1.09% (active); in assay [4] it was 49.7%; in assay [5] it was 59.9%; in assay [6], 24.4%. Further, the growth was 37.3% in assay [7], 25.1% in [8], 34.8% in assay [9] and 39.4% in assay [10].
`C[N+](C)(C)c1ccc(CC2c3ccccc3-c3ccccc32)cc1`: the growth was 98.1% in assay [1]; 65.9% in assay [2]; -3.78% (active) in assay [3]; 23.2% in assay [4]; 19.3% in [5]; 56.1% in assay [6]. Besides, the growth in assay [7] was 77.1%; in assay [8], 81.5%; in [9] it was 86.3%; in [10], 81.3%.
`CCC1CCc2nc3sc(C(=O)Nc4ccccc4C)c(N)c3cc2C1` (stereo not given): the growth in assay [1] is 26.3%; in [2], 7.01% (active); in assay [3], 25.9%; in assay [4], 54.1%; in assay [5], 42%; in assay [6], 26.8%. Besides, the growth in assay [7] was 26.6%; in assay [8] it was 33.2%; in [9] it was 35%; in [10] it was 49.5%.
As to `CC/C=C\C/C=C\C[C@H](O)C/C=C1/C(=O)C=C[C@H]1C/C=C\CCC(=O)OC`, the growth in assay [1] was -13.3% [8.25 µM] (active); in assay [2], 2.84% [8.25 µM] (active); in assay [3], 75.2% [8.25 µM]; in assay [4], 62.4% [8.25 µM]; in assay [5] it was 15% [8.25 µM]; in assay [6], 20.1% [8.25 µM]. For the same molecule, the growth in assay [7] is 24.5% [8.25 µM]; in assay [8], 4.47% [8.25 µM] (active); in assay [9], -71.8% [8.25 µM] (active); in assay [10], 22.5% [8.25 µM].
Consider `CC(=O)Nc1nc(C(=O)N2N=C(C)/C(=C/c3ccccc3)C2=O)cs1`, for which the growth in assay [1] is 105%; in assay [2] it was 97.5%; in assay [3], 95.5%; in assay [4] it was 103%; in assay [5], 104%; in [6], 97.7%. Also, the growth in [7] was 108%; in assay [8] it was 114%; in assay [9], 98.7%; in assay [10], 121%.
On to `O=Nc1c(-c2c(O)[nH]c3ccc([N+](=O)[O-])cc23)[nH]c2ccc(O)cc12`, for which the growth in assay [1] was 10.3%; in assay [2], 69.2%; in assay [3] it was -28.1% (active); in assay [4], 17.5%; in [5], 0.602% (active); in assay [6], 2.12% (active). In addition, the growth in assay [7] was -40.9% (active); in assay [8], -34.4% (active); in assay [9] it was -32.4% (active); in assay [10], -11% (active).
As to `COc1cc(OC)c(C(=O)/C=C/c2ccc(C#N)cc2)c(OC)c1`, the growth is 9.66% (active) in assay [1]; 3.67% (active) in [2]; 14.1% in assay [3]; 16.7% in assay [4]; 12.6% in [5]; 37.4% in [6]. Further, the growth in [7] is 8.04% (active); in assay [8], 26.5%; in [9], 6.31% (active); in assay [10] it was 39.2%.
As to `Nc1nc(N)c2nc(CNc3ccc(C(=O)CC(CCC(=O)O)C(=O)O)cc3)cnc2n1` (stereo not given), the growth in assay [1] was 33.3%; in assay [2] it was 36.7%; in assay [3] it was 71.7%; in assay [4] it was 42.9%; in assay [5], 36.2%; in assay [6], 33.6%. Also, the growth in assay [7] is 22.8%; in [8], 26.6%; in assay [9] it was 20.5%; in assay [10] it was 68.7%.
As for `CCN1C(=O)N(CC)C2C1NN=c1s/c(=C3\C(=O)N(C4CCCC4)c4ccccc43)c(=O)n12` (stereo not given), the growth is 15.8% in assay [1]; 1.3% (active) in [2]; -21.9% (active) in assay [3]; 34.9% in assay [4]; 18.3% in assay [5]; 25.3% in [6]. Also, the growth in [7] was 12.7%; in [8], 34.9%; in assay [9], 30.3%; in assay [10] it was 57.9%.
On to `COc1ccc(OC)c(/C=C2\Oc3cc(OCCN4CCCC4)ccc3C2=O)c1`, for which the growth in assay [1] was 93.7%; in assay [2] it was 23.8%; in assay [3] it was 95.7%; in assay [4], 94.3%; in assay [5], 89.5%; in [6], 91.5%. In addition, the growth was 89.2% in [7], 100% in assay [8], 90.3% in assay [9] and 101% in [10].
